The target of experiment [1] is Tyrosine-protein kinase SYK (Homo sapiens) (UniProt P43405). The following applies: at 10 µM.
Experiment [2] concerns the target T1, Mitogen-activated protein kinase kinase kinase 7 (Homo sapiens) (UniProt O43318).
T1 sequence (whole entry): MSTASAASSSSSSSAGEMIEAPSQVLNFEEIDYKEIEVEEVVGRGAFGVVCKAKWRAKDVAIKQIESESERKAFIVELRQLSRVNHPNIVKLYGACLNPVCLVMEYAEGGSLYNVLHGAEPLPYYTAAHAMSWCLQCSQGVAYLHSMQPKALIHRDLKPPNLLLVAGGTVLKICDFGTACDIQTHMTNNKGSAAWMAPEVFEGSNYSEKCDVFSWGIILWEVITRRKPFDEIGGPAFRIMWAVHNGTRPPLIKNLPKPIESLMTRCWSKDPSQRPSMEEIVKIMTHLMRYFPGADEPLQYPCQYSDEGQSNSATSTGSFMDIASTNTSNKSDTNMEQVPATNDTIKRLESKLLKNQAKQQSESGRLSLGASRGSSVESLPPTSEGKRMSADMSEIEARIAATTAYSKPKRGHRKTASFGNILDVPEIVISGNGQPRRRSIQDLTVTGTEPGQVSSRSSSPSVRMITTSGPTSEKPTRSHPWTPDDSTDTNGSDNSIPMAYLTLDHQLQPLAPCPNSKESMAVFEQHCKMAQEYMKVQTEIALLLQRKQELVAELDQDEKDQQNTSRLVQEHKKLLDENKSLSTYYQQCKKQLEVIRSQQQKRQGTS
The following applies: at 1 µM.

The target of experiment [3] is T1, Mitogen-activated protein kinase kinase kinase 7 (Homo sapiens). Conditions: at 10 µM.
In experiment [4] the target is T2, Serine/threonine-protein kinase TAO1 (Homo sapiens) (UniProt Q7L7X3).
T2 sequence (whole entry): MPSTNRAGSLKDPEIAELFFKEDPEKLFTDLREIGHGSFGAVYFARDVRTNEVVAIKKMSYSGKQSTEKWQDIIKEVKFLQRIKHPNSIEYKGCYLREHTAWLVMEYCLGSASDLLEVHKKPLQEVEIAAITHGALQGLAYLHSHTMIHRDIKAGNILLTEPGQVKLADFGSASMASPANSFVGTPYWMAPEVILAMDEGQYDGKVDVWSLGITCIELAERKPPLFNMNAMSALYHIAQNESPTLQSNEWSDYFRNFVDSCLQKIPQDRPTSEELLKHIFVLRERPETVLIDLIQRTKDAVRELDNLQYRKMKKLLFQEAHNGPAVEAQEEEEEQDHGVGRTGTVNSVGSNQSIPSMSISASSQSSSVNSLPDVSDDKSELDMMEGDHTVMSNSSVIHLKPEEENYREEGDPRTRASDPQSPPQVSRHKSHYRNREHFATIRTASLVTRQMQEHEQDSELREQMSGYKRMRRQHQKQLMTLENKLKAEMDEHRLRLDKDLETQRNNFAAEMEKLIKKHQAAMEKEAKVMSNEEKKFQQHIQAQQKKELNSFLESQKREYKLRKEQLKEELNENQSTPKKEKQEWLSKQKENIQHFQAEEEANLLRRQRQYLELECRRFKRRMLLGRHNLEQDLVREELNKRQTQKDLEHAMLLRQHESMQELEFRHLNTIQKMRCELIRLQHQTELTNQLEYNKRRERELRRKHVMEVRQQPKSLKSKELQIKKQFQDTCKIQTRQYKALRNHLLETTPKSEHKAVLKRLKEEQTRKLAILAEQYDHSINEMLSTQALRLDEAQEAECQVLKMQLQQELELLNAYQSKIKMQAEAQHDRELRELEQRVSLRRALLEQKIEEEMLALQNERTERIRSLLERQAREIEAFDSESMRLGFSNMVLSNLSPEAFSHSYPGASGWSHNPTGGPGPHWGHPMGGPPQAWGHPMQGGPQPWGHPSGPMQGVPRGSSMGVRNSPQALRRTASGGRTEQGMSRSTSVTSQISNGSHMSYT
The following applies: at 1 µM.

The target of experiment [5] is T2, Serine/threonine-protein kinase TAO1 (Homo sapiens). The following applies: at 10 µM.
Experiment [6] concerns the target T3, Serine/threonine-protein kinase TAO3 (Homo sapiens) (UniProt Q9H2K8).
T3 sequence (whole entry): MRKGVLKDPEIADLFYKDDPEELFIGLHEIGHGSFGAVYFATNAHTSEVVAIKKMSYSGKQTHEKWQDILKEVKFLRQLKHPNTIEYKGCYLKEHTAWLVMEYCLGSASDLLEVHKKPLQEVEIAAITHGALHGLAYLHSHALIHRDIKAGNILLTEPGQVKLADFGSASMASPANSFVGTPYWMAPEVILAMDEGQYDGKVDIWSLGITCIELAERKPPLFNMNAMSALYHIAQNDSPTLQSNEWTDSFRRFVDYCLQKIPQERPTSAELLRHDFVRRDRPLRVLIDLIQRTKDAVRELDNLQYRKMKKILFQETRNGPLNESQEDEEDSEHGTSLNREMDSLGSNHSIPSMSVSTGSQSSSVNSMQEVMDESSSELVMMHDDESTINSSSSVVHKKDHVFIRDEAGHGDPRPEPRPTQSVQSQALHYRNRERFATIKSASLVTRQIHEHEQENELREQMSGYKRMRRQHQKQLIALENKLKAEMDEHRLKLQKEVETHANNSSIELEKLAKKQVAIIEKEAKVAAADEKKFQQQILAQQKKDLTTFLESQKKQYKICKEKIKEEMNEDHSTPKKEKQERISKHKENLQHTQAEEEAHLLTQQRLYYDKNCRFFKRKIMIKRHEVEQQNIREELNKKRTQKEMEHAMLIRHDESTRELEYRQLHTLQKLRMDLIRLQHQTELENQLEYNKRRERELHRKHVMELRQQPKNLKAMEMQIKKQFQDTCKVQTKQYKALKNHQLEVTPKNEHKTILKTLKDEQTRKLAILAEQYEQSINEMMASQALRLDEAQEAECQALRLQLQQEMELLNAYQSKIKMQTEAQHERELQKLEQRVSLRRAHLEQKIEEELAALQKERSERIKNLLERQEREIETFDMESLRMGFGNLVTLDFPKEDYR
Conditions: at 1 µM.

Experiment [7] addresses T3, Serine/threonine-protein kinase TAO3 (Homo sapiens). Conditions: at 10 µM.
Experiment [8] addresses T4, Serine/threonine-protein kinase TBK1 (Homo sapiens) (UniProt Q9UHD2).
T4 sequence (whole entry): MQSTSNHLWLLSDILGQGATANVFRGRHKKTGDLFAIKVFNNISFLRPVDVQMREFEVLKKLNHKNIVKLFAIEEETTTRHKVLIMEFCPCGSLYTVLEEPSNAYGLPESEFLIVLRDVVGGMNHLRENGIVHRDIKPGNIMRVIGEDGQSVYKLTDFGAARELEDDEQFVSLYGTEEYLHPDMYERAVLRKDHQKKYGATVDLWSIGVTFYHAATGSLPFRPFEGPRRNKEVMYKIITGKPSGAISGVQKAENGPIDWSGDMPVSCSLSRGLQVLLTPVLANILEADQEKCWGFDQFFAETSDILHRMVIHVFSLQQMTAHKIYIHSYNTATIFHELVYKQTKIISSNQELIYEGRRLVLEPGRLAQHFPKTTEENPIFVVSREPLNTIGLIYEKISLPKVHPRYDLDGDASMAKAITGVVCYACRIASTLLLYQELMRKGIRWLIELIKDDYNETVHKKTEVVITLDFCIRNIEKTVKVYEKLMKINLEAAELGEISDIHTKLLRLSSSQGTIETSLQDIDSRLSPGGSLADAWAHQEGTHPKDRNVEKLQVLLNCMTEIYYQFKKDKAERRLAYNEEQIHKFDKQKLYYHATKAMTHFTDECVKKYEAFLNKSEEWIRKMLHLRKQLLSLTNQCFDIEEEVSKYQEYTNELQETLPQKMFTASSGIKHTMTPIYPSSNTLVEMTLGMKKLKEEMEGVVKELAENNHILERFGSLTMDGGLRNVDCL
Conditions: at 1 µM.

The target in experiment [9] is T4, Serine/threonine-protein kinase TBK1 (Homo sapiens). Conditions: at 10 µM.
Experiment [10] concerns the target T5, TGF-beta receptor type-1 (Homo sapiens) (UniProt P36897).
T5 sequence (whole entry): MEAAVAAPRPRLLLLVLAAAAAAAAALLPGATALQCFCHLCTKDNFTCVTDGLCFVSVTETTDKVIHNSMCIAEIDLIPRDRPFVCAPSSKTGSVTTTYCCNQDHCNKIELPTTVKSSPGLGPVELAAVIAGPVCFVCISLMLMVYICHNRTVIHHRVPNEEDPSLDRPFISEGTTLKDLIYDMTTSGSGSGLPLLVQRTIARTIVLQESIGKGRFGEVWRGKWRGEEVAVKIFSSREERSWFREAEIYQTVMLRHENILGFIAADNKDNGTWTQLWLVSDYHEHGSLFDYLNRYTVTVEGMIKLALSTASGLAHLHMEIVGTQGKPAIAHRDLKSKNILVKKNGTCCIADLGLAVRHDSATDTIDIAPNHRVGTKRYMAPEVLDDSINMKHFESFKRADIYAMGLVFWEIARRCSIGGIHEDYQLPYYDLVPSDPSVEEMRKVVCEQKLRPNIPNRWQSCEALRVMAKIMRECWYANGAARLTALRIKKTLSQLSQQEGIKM
The following applies: at 1 µM.

Experiment [11] deals with T5, TGF-beta receptor type-1 (Homo sapiens). The following applies: at 10 µM.
The target of experiment [12] is Insulin-like growth factor 1 receptor (Homo sapiens) (UniProt P08069). Conditions: at 1 µM.
The target is the same in experiment [13]. The following applies: at 10 µM.
In experiment [14] the target is T6, Inhibitor of nuclear factor kappa-B kinase subunit beta (Homo sapiens) (UniProt O14920).
T6 sequence (whole entry): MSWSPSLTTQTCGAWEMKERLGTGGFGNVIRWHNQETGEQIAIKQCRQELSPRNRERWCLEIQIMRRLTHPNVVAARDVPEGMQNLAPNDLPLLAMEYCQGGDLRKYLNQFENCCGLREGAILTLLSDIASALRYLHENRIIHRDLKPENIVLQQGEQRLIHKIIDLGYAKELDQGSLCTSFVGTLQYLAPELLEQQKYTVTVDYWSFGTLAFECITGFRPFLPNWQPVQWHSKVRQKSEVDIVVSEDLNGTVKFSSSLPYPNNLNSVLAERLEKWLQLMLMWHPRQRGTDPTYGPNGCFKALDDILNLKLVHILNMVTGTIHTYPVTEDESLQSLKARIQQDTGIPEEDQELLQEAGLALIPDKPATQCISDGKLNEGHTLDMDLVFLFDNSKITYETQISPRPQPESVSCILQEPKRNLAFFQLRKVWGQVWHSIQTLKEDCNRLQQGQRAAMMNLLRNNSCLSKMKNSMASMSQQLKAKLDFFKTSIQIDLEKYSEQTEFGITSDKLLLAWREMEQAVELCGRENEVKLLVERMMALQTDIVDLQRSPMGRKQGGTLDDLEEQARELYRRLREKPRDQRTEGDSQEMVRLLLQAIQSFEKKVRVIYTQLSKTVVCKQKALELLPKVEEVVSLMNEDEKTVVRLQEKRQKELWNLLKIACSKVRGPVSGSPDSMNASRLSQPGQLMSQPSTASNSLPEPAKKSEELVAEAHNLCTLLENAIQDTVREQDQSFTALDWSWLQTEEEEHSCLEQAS
The following applies: at 1 µM.

Experiment [15] deals with T6, Inhibitor of nuclear factor kappa-B kinase subunit beta (Homo sapiens). Conditions: at 10 µM.
Experiment [16] concerns the target Insulin receptor (Homo sapiens) (UniProt P06213). Conditions: at 1 µM.

Insulin-like growth factor 1 receptor (Homo sapiens), sequence (P08069 31-736 limits assumed): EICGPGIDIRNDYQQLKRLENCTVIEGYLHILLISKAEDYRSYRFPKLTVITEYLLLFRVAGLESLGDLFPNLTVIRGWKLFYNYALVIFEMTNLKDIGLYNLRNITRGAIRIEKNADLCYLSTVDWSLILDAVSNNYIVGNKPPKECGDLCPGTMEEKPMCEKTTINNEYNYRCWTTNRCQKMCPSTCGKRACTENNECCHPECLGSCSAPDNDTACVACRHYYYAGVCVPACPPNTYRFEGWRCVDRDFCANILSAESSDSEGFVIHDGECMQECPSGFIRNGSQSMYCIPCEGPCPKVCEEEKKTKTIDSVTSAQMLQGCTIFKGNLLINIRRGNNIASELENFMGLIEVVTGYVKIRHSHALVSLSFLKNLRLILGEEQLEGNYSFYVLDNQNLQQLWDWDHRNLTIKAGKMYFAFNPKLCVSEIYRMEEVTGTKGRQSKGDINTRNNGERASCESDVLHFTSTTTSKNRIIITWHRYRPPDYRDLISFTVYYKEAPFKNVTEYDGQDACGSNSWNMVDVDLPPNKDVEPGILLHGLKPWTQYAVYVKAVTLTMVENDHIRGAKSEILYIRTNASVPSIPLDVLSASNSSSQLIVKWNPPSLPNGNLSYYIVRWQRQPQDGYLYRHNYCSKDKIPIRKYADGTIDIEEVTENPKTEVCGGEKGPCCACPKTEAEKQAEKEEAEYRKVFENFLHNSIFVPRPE
Insulin-like growth factor 1 receptor (Homo sapiens), sequence (P08069 741-1367 limits assumed): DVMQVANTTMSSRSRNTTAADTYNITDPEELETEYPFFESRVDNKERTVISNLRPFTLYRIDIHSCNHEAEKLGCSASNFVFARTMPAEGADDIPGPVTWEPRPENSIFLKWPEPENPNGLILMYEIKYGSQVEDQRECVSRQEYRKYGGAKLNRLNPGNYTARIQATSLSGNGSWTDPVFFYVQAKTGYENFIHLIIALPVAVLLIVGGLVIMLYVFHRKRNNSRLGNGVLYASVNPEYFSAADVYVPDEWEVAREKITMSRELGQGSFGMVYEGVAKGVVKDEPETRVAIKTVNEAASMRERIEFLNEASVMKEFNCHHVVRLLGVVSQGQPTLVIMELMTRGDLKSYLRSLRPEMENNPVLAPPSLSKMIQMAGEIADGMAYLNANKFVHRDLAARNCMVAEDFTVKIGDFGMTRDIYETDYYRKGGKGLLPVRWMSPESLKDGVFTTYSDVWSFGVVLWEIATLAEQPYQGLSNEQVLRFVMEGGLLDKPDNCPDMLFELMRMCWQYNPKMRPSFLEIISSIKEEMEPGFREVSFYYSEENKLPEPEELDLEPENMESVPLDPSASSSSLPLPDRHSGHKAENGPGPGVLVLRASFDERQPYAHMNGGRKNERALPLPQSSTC
Insulin receptor (Homo sapiens), sequence (P06213 28-758 limits assumed): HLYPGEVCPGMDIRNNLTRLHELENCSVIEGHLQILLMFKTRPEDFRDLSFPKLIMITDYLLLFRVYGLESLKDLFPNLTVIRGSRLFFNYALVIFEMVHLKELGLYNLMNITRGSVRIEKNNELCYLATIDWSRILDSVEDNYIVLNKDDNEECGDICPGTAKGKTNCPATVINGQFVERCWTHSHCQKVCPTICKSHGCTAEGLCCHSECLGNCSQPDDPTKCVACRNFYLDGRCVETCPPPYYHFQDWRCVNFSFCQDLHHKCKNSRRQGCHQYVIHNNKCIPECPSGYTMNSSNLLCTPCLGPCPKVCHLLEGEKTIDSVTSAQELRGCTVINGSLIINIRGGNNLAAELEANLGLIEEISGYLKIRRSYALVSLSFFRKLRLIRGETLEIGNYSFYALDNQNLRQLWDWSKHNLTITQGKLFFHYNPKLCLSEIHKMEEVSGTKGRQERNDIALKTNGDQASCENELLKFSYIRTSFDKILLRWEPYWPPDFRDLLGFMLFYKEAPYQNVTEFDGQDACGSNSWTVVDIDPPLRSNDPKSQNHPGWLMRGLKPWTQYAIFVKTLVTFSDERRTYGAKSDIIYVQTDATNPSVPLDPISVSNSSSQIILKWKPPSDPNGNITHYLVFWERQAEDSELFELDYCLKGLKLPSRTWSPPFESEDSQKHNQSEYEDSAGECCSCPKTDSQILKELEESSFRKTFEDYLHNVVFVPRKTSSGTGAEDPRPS
Insulin receptor (Homo sapiens), sequence (P06213 763-1382 limits assumed): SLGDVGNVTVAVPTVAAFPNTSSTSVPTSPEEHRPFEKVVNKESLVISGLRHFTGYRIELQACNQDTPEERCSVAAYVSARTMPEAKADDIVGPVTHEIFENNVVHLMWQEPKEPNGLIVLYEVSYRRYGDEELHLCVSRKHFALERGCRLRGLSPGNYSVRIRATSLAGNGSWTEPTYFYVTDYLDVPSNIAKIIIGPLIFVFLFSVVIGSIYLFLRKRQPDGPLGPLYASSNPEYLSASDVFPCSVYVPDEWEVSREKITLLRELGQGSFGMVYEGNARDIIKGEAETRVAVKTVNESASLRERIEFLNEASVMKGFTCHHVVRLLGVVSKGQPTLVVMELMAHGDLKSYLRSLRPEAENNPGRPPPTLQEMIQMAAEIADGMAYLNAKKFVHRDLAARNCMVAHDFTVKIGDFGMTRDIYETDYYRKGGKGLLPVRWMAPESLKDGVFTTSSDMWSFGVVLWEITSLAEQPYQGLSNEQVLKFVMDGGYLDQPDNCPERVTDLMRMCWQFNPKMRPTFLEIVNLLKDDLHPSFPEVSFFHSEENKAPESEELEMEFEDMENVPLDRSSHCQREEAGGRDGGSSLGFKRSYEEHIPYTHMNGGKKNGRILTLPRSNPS

On to `O=C1C(Cl)=C(N2C(=O)CCC2=O)C(=O)c2ccccc21`, for which the residual activity in [1] was 101%; in experiment [2], 94%; in [3], 83%; in experiment [4], 89%; in experiment [5], 94%; in experiment [6], 101%. For the same compound, the residual activity in experiment [7] amounted to 94%; in experiment [8], 68%; in [9], 60%; in experiment [10] it was 100%; in [11], 90%; in [12], 90%. Besides, the residual activity in [13] amounted to 101%; in experiment [14], 116%; in experiment [15], 92%; in experiment [16] it was 100%.

The values are drawn from ChEMBL document CHEMBL2218924, “A broad activity screen in support of a chemogenomic map for kinase signalling research and drug discovery” (Biochem J, 2013).
